Results on 11 molecules are retold here after ChEMBL document CHEMBL3988442, “University of Dundee, Small-Polar-MMV Screening Library” (2021).

Design in all cases: scale not given: direction of the effect not stated beside the values
For assay [1], the target named is Protein translocase subunit SecA (Escherichia coli (strain K12)) (UniProt P10408). Nature of the assay: Assay to Identify E. coli SecA ATPase Inhibitors. Format: functional. Conditions: 30 µM.
Assay [2] concerns the target T1, Ubiquitin-activating enzyme e1, putative (Leishmania donovani (strain BPK282A1)) (UniProt E9BSI1).
T1 sequence (whole entry): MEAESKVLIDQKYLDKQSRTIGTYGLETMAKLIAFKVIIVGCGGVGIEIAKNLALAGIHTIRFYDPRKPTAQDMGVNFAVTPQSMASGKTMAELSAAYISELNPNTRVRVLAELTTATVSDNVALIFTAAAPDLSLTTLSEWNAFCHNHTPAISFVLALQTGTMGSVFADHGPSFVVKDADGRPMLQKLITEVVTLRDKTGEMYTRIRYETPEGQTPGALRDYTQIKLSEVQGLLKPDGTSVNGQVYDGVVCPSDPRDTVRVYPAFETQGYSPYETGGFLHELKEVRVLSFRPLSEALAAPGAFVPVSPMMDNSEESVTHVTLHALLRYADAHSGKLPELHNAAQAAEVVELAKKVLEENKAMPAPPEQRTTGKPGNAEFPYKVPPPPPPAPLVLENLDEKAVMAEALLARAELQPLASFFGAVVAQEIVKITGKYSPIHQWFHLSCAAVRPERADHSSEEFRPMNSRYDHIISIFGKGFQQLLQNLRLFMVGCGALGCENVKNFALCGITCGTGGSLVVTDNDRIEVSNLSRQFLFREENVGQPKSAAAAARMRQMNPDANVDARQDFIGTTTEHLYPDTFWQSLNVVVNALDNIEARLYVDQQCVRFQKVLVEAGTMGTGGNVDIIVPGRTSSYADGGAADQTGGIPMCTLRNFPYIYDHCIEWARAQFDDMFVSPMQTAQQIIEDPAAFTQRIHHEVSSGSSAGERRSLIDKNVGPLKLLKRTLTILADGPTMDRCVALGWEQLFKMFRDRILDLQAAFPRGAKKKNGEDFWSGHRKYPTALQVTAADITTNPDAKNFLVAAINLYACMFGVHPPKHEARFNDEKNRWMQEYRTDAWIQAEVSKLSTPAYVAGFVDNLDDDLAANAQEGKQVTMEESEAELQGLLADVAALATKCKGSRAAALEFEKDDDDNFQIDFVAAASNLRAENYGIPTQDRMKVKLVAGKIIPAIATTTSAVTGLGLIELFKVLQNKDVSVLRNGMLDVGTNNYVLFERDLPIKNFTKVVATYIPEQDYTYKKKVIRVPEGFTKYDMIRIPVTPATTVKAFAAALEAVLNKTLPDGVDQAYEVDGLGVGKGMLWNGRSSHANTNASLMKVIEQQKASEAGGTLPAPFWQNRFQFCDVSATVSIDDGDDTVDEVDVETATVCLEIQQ
The experiment in a line: Leishmania donovani Ubiquitin Activating Enzyme (LdE1). The format is functional. Conditions: 30 µM.

For assay [3], the target named is AMP-activated protein kinase, AMPK (Homo sapiens) (UniProt P54646+O43741+P54619+Q9UGJ0+Q9Y478+Q13131+Q9UGI9). Nature of the assay: AMP-dependent Kinase enzyme assay. An in vitro enzyme assay that detects ADP turnover that is directly proportional to AMPK activity. This uses naive AMPK that is activated during the assay with MK-8722. Format: functional. Conditions: 30 µM.

For assay [4], the target named is Sialic acid-binding Ig-like lectin 9 (Homo sapiens) (UniProt Q9Y336). The experiment in a line: Hs-Siglec9 ALPHAscreen SOP 20170721. Conditions: 10 µM.
Another assay deals with Trypanosoma cruzi. The experiment in a line: Trypanosoma cruzi phosphomannomutase and mannose-1-phosphate guanylyltransferase assay. The format is functional. Particulars: 10 µM.
Assay [5] concerns the target T2, Arginase-2, mitochondrial (Homo sapiens) (UniProt P78540).
T2 sequence (whole entry): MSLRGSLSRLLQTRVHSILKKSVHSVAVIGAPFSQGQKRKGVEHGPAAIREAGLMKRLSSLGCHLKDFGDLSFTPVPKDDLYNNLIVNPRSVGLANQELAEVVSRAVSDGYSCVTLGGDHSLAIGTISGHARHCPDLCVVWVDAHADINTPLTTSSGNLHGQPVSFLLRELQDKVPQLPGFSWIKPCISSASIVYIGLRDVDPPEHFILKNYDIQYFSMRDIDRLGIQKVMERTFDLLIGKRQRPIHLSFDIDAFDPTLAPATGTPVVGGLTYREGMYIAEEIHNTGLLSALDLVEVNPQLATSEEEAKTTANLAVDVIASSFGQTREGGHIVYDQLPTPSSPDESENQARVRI
The experiment in a line: in vitro enzyme assay to detect the production of urea directly proportional to the activity of Arginase II. Note: in the data most compounds retested in dose-response had high values. The format is functional. Conditions: 33.3 µM.

Assay [6] deals with T3, Proteasome subunit beta (Trypanosoma cruzi) (UniProt O96673).
T3 sequence (whole entry): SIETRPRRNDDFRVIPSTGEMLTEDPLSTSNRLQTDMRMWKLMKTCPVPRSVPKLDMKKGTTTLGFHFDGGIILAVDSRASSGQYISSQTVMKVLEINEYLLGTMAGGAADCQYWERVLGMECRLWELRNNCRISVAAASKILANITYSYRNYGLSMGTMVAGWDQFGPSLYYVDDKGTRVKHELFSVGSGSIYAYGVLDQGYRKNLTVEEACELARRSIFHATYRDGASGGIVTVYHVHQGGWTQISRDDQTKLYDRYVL
The experiment in a line: Trypanosoma cruzi proteasome chymotrypsin-like activity (TcProtChymo) assay. Note: in the data most compounds retested in dose-response had high values. Format: functional. Particulars: 9.37 µM.

The species named for a further assay is Homo sapiens. Nature of the assay: To identify inhibition of the IFN signalling (Jak-Stat) pathway via expression of an eGFP reporter gene under the control of an IFN-stimulated response element (ISRE) containing MxA promoter. The format is functional. Conditions: 30 µM.
The target in assay [7] is T4, Tyrosyl-tRNA synthetase, putative (Trypanosoma cruzi (strain CL Brener)) (UniProt Q4DSP6).
T4 sequence (whole entry): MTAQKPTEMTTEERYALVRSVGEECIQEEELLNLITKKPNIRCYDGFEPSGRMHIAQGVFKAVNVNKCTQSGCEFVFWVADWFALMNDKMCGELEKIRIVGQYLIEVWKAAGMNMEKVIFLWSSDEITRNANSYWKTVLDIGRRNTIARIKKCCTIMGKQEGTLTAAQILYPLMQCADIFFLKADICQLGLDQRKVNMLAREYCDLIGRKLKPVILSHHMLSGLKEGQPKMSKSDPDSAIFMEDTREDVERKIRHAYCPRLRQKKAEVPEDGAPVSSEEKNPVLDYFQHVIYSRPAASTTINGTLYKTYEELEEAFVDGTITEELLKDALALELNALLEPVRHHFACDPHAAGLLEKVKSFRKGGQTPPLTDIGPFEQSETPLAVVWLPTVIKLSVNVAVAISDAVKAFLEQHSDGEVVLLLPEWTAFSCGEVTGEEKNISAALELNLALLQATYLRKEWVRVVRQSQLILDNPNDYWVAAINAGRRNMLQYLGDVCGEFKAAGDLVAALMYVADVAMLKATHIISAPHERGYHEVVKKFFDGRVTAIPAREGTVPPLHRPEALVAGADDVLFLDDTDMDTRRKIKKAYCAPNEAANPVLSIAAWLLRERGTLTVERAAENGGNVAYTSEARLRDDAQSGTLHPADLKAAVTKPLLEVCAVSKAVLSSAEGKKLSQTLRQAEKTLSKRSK
Nature of the assay: Trypanosoma cruzi tyrosyl tRNA synthetase (TcYRS) _High Tyrosine SOP. Note: in the data most compounds retested in dose-response had high values. Format: functional. Particulars: 30 µM.

Assay [8] deals with T4, Tyrosyl-tRNA synthetase, putative (Trypanosoma cruzi (strain CL Brener)). The experiment in a line: Trypanosoma cruzi tyrosyl tRNA synthetase (TcYRS) SOP. Format: functional. Conditions: 30 µM.
For assay [9], the target named is Chromo domain-containing protein 1 (Saccharomyces cerevisiae (strain ATCC 204508 / S288c) (Baker's yeast)) (UniProt P32657). Nature of the assay: ScCHD-1 Enzyme Inhibition Assay. Note: in the data most compounds retested in dose-response had high values. The format is functional. Particulars: 30 µM.

For some of these results: Entries with a potency or affinity are not part of this list.

Sequence of Chromo domain-containing protein 1 (Saccharomyces cerevisiae (strain ATCC 204508 / S288c) (Baker's yeast)) (P32657 whole entry, the tested form may be a part): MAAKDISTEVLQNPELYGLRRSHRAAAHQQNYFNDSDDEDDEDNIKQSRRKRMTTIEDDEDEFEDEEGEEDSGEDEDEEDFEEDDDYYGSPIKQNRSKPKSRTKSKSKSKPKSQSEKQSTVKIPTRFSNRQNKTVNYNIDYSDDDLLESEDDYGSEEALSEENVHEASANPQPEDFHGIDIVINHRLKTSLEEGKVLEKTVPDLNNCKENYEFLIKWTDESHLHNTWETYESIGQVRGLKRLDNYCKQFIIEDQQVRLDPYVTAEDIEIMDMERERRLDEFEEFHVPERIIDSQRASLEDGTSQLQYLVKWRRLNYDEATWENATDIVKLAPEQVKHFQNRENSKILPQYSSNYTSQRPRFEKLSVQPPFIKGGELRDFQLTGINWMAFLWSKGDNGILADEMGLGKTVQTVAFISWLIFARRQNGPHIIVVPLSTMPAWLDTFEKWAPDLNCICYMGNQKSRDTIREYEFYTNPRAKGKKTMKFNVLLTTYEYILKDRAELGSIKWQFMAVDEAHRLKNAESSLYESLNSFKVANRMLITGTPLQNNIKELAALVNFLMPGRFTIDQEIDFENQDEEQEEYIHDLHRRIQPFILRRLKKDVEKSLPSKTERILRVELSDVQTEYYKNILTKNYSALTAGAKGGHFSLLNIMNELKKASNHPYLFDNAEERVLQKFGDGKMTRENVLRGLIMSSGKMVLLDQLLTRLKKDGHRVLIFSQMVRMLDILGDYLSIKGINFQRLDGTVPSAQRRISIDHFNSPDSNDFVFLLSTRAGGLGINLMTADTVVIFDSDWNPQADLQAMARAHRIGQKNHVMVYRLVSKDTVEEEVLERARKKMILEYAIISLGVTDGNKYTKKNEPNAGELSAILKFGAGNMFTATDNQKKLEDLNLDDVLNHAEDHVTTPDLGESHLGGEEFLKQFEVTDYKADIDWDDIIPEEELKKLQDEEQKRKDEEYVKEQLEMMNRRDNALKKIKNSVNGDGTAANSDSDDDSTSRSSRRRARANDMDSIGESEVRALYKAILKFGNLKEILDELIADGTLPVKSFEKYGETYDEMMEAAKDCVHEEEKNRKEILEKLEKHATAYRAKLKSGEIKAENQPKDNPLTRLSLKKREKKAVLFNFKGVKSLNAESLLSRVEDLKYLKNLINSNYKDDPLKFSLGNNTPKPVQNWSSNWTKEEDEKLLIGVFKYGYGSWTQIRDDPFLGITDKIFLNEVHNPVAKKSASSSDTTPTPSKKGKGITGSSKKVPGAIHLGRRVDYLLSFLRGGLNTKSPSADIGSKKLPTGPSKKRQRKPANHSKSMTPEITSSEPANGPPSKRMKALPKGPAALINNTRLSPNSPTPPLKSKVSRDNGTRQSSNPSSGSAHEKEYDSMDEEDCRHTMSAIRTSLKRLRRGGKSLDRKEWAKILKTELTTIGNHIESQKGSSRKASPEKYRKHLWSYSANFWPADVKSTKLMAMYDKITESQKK
Sequence of Sialic acid-binding Ig-like lectin 9 (Homo sapiens) (Q9Y336 whole entry): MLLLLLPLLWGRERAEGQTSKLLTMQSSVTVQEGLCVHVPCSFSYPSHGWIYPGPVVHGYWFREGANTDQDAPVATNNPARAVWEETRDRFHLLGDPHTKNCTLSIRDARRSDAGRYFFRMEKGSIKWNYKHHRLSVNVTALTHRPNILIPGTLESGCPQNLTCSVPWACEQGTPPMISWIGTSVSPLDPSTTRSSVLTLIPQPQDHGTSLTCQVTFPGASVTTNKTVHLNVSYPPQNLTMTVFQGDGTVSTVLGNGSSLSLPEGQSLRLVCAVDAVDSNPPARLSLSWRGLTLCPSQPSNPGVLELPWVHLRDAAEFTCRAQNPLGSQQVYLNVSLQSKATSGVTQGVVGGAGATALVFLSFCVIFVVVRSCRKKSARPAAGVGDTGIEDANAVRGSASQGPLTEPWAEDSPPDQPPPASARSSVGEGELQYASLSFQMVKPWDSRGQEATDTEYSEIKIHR
Sequence of Protein translocase subunit SecA (Escherichia coli (strain K12)) (P10408 whole entry): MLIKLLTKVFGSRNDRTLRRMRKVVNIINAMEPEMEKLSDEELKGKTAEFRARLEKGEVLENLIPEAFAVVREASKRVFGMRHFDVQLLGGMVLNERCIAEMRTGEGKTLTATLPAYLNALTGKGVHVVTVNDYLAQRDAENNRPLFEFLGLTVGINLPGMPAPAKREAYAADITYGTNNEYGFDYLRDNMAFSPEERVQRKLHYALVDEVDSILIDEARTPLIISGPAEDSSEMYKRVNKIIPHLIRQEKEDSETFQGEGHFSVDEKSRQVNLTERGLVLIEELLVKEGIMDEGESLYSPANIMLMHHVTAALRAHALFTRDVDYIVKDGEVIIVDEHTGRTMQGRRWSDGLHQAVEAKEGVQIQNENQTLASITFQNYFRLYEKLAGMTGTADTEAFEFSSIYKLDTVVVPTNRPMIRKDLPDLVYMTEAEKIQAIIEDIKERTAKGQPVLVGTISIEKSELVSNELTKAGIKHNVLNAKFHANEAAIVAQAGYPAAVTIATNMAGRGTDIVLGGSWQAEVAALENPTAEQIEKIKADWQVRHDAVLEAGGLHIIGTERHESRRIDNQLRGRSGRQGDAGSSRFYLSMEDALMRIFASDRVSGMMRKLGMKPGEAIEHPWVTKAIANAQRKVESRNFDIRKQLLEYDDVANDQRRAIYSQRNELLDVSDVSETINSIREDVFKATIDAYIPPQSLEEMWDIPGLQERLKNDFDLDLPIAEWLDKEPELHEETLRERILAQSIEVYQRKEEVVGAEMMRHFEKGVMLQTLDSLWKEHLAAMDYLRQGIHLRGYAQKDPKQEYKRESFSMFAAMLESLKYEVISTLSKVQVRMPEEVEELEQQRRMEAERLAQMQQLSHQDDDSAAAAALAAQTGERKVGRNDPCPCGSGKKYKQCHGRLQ

With `O=C(c1cnc(-c2ccco2)s1)N1CCCC1Cn1cccn1` (stereo unspecified), the Percent Effect in assay [1] is -4.62%; in assay [2], 3.8%; in assay [3], 8.45%; in [4], 0.321%; with Trypanosoma cruzi it was 2.97%; in [5], 1.5%. The Percent Effect in assay [6] was determined as 9.09%; in the assay filed under Homo sapiens, 13%; in assay [7], 7.29%; in assay [8] it was 5.06%; in assay [9], 0.437%.

Take `COc1cc(CN(C)C(=O)Nc2cc(C)on2)ccc1SC`: the Percent Effect is -9.88% in assay [1]; 5.41% in assay [2]; -3.24% in [3]; 0.0571% in assay [4]; -2.73% in the assay with Trypanosoma cruzi; -24.2% in [5]. Further, the Percent Effect is 21.6% in [6]; 6.33% in the assay listed under Homo sapiens; 9.9% in assay [7]; 1.22% in assay [8]; -2.37% in assay [9].

As for `CCSc1cc(C(=O)NCc2ccccc2O)ccn1`, the Percent Effect in assay [1] was -5.37%; in assay [2], 0%; in assay [3], 5.33%; in assay [4] it was -0.329%; with Trypanosoma cruzi, 7.05%; in assay [5], -0.909%. In addition, the Percent Effect in [6] was 12.2%; in the assay filed under Homo sapiens, 44.3%; in assay [7], 3.23%; in assay [8], 5%; in assay [9], -5.04%.

Regarding `O=C(CSc1ncccn1)N1C[C@H]2CC[C@@H]1CN(Cc1ccncc1)C2`, the Percent Effect is -4.87% in assay [1]; 11% in [2]; -5.51% in [3]; 21% in [4]; 6.46% in the assay with Trypanosoma cruzi; 8.64% in assay [5]. In addition, the Percent Effect was 12.9% in assay [6]; -3.77% in the assay listed under Homo sapiens; 5.38% in assay [7]; 7.5% in [8]; -3.96% in assay [9].

For the molecule `Cn1cc(-c2csc(N3CCOCC3)n2)cn1`, the Percent Effect is -3.35% in [1]; 1.39% in assay [2]; -45.6% in assay [3]; -2.23% in [4]; 1.26% with Trypanosoma cruzi; 2.21% in assay [5]. For the same molecule, the Percent Effect was 0.702% in assay [6]; 1.08% in the assay listed under Homo sapiens; 15.8% in assay [7]; 28.2% in assay [8]; -0.624% in assay [9].

On to `COc1ccccc1OCCN1CCC(N2CCNC2=O)CC1`, for which the Percent Effect in assay [1] was -6.27%; in [2], 5.41%; in assay [3], 1.68%; in [4], 3.47%; in the assay on Trypanosoma cruzi it was -5.66%; in assay [5], 3.51%. Further, the Percent Effect was 12% in assay [6]; 18.9% in the assay filed under Homo sapiens; -3.96% in assay [7]; -13.4% in assay [8]; 0.174% in assay [9].

On to `CN(C)S(=O)(=O)N1CCC(Oc2ccc(C#N)cc2)CC1`, for which the Percent Effect in assay [1] is -1%; in [2] it was 1.39%; in assay [3], 2.51%; in assay [4] it was -6.53%; with Trypanosoma cruzi, -6.12%; in [5], 1.77%. For the same molecule, the Percent Effect is 16.8% in assay [6]; 17.2% in the assay filed under Homo sapiens; 2.1% in [7]; 2.56% in assay [8]; -0.203% in assay [9].

On to `Cc1ncnc2c1CCN(Cc1ccccn1)CC2`, for which the Percent Effect was -2.86% in assay [1]; -2.74% in assay [2]; -0.577% in [3]; 1.97% in [4]; -3.57% with Trypanosoma cruzi; -0.798% in [5]. The Percent Effect in assay [6] is 1.46%; in the assay filed under Homo sapiens, -16.5%; in [7] it was 3.12%; in assay [8], -1.24%; in assay [9] it was 5.72%.

Take `Cc1ccc(-c2nnc(SCC(=O)O)n2-c2ccc(C)cc2)cc1`: the Percent Effect in assay [1] was -2.58%; in [2], 13.3%; in [3], 1.28%; in assay [4] it was 2.44%; in the assay with Trypanosoma cruzi, 3.74%; in assay [5] it was 1.17%. For the same molecule, the Percent Effect is 13.8% in [6]; 28.5% in the assay listed under Homo sapiens; 6.38% in [7]; -98.7% in [8]; -3.8% in [9].

On to `CC(C)Oc1cccc(C(=O)C2CCCN(C(=O)c3ncn[nH]3)C2)c1` (stereo unspecified), for which the Percent Effect is -0.804% in assay [1]; -2.7% in assay [2]; -3.49% in [3]; 0.785% in assay [4]; 7.92% with Trypanosoma cruzi; -1.91% in assay [5]. For the same molecule, the Percent Effect was 21.6% in assay [6]; 3.35% in the assay listed under Homo sapiens; 6.88% in [7]; 12.2% in [8]; -3.93% in assay [9].

As to `Cn1cnnc1S(=O)(=O)C1CCN(S(=O)(=O)C2CC2)CC1`, the Percent Effect in assay [1] is -2.77%; in assay [2] it was -2.74%; in assay [3], 14.5%; in assay [4], 1.56%; in the assay on Trypanosoma cruzi, -3.72%; in [5], -2.27%. Besides, the Percent Effect in [6] was 9.41%; in the assay filed under Homo sapiens, -3.78%; in assay [7], -3.23%; in assay [8], 2.5%; in assay [9], -1.03%.
